The values below come from ChEMBL document CHEMBL4513216, “Probing the Open Global Health Chemical Diversity Library for Multistage-Active Starting Points for Next-Generation Antimalarials” (ACS Infect Dis, 2020).

In all, about 69,000 compounds went through this assay and about 8,600 (12%) showed an effect of 50% or more. The sample as a whole holds a higher share of strong results than the screen did.

The test system of this experiment is Plasmodium berghei. In words: Screen against P. berghei liver stage (PbLuc), transformed with Luciferase, at 10uM. Type of experiment: functional, HepG2. Particulars: tested at 10 uM.
Regarding `O=C(NCC1CC1)[C@@H]1CCO[C@@H]2CCN(Cc3ccsc3)C[C@H]21`, the INHIBITION is given as -9.71%.
Next, `CC1CN(C)CCN1C(=O)c1ccn(-c2ccccc2)n1` (configuration not stated): 63.5%.
Turning to `Cc1nc[nH]c1C(=O)NCc1cccnc1N(C)C1CCCCC1`, the INHIBITION worked out at 26.8%.
As to `O=C(NCCCN1CCOCC1)c1ccc(-n2ccc3ccccc32)s1`, the INHIBITION is 29.3%.
In the case of `Cn1c2ncccc2c(=O)n1CC(=O)Nc1ccc(F)c(F)c1`, the INHIBITION is given as 41.8%.
With `COc1c(C(=O)NC(C)Cc2ccccc2Cl)c(C)nn1C` (configuration not stated), the INHIBITION is on record as 17.5%.
For the compound `Cc1cccc(CN2C(=O)CC[C@@H]3[C@H]2CCN3Cc2ccc(C)s2)n1`, the INHIBITION worked out at 33.5%.
In the case of `Cc1cc(CN2C[C@@H]3CCCO[C@@H]3[C@H](N(C)C(C)C)C2)no1`, the INHIBITION came to 71.6%.
`COCC(=O)NC(C)Cc1cccc(Br)c1` (configuration not stated): the INHIBITION was 14.7%.
On to `Cc1cnn(-c2ccc(C(=O)N3CCN(C)CC3C)cc2)c1` (configuration not stated), for which the INHIBITION is -15.3%.
Next, `Cc1ccc(CN2CCCn3cnc(COCC4CC4)c3C2)o1`: -49.1%; `Cc1cc(Br)c(O)c(C(=O)N2CCC(CN3CCCCCC3)CC2)c1`: 28.1%; `CC(Cn1cccn1)NC(=O)N1CCN(Cc2ccncc2)CC1` (configuration not stated): -4.94%.
Take `COc1ccc(Br)cc1SCCC(N)=O`: the INHIBITION is listed as 16.1%.
Turning to `CN(C)C1CCN(C(=O)c2n[nH]c3c2CCN(CC2CCC2)C3)CC1`, the INHIBITION came out at -39%.
In the case of `CC(C)c1nnc(CN2CC(n3cccn3)C2)o1`, the INHIBITION is -145%.
Regarding `COc1ccc(C(=O)CCc2nc(C3CC3)no2)cc1`, the INHIBITION was found to be -23.3%.
On to `O=c1ccc2c([nH]1)CCC(NS(=O)(=O)C1CC1)C2` (configuration not stated), for which the INHIBITION was 32.5%.
Next, `CC(=O)N1CCC(Cc2ccc(-c3ccnn3C)nc2)CC1`: 9.45%; `CCc1nc(N2CCN(c3ncccc3C#N)CC2)c2cnn(C)c2n1`: 53.7%; `CC(CCN(C)C)NC(=O)N1CCSC(C)(C)C1` (configuration not stated): 60.3%.
For `CN(C)C(=O)Cc1ccc(NC(=O)c2cn(C)nn2)cc1`, the INHIBITION is recorded as 20%.
With `CCn1cc(S(=O)(=O)NC(=O)CCc2c[nH]c3ccccc23)cn1`, the INHIBITION came to 61.5%.
Turning to `Cc1ccccc1C(NC(=O)CNC(=O)c1ccoc1C)C(C)C` (configuration not stated), the INHIBITION worked out at -68.2%.
Turning to `c1cc(-c2c[nH]nc2C2CCCCC2)nc(N2CCCCCC2)n1`, the INHIBITION amounted to 90.1%.
Regarding `CS(=O)(=O)NC1CCCN(C(=O)Nc2cccnc2)C1` (configuration not stated), the INHIBITION is on record as 37.3%.
Consider `CC(=O)NCCNc1nc(C2CCCC2)nc2c1cnn2C`, for which the INHIBITION was found to be 5.23%.
Take `CCNC(=O)C1CCN(c2nccc(C3CCCC3)n2)C1` (configuration not stated): the INHIBITION stood at -2.34%.
Consider `Cc1nnc(C(C)N2CCc3[nH]c4ccccc4c3C2)o1` (configuration not stated), for which the INHIBITION turned out to be 32%.
Next, `Cc1c[nH]nc1C1CCN(C(=O)Cn2cccn2)C1` (configuration not stated): -9.32%.
As for `CCOC(=O)CNC(=O)N1CCCC(CNC(=O)c2ccco2)C1` (configuration not stated), the INHIBITION stood at 3.73%.
Take `Cc1cc(C)n(-c2ccc(CNCc3ccc(F)cc3F)cn2)n1`: the INHIBITION is recorded as 37.55%.
Next, `COc1ccc(CN2C[C@H]3CCC[C@@H](CN(C)C)[C@H]3C2)cn1`: 34.6%; `CC(C)c1ncncc1C(=O)NCCN1CCCCCC1`: 35.4%.
As for `CC(C)c1nc(CSc2nnc(-c3cccs3)n2CC(N)=O)no1`, the INHIBITION came out at -49.7%.
Turning to `O=C(NCc1ccco1)[C@@H]1CCO[C@@H]2CCN(c3ncccn3)C[C@@H]21`, the INHIBITION was determined as 36.9%.
For `Cc1nc2ccccc2n1Cc1cc(C(=O)NC2CCOC2)no1` (configuration not stated), the INHIBITION stood at 11.1%.
As for `Cc1cc(F)ccc1N1CCCC(NC(=O)CCCn2ccnc2)C1` (configuration not stated), the INHIBITION came out at 70.1%.
On to `FC(F)COc1ccccc1NCc1nnsc1Cl`, for which the INHIBITION was 8.9%.
Turning to `N#Cc1cccnc1N1CCCC(CO)(Cc2ccc(F)cc2)C1` (configuration not stated), the INHIBITION came to 85.5%.
Consider `Cc1nc(CN2CCCC(c3nccs3)C2)cs1` (configuration not stated), for which the INHIBITION worked out at 24.05%.
For `CC(=O)N1CCC(c2ccnc(Nc3cncnc3)n2)C1` (configuration not stated), the INHIBITION turned out to be 42.6%.
As to `Cc1cc(C)nc(C2CCCN2C(=O)c2cnco2)n1` (configuration not stated), the INHIBITION is 12.8%.
For the compound `O=C(CCc1ccccc1)NCC(O)c1c(F)cccc1F` (configuration not stated), the INHIBITION is 45.7%.
Next, `CC(C)c1nc(CNc2nccc(CCC(F)(F)F)n2)cs1`: 16.2%; `Cc1cccc(C)c1NC(=O)CC(CN1CCN(C)CC1)C(=O)O` (configuration not stated): 5.21%.
Next, `COCCN1CCN(CCS(=O)(=O)c2cccc(OC)c2)CC1`: 92.8%; `O=C(CCCN1CCCCC1)NC(C(=O)O)c1cccc(F)c1` (configuration not stated): -20%; `COc1ccccc1C(=O)Nc1ccc(OC2CCN(C)CC2)cc1`: -25.6%.
`COc1cc(C(=O)NC(CC(=O)O)c2cccs2)cc(OC)c1C` (configuration not stated): the INHIBITION worked out at 5.03%.
As to `Cc1cc(C)nc(N2CCCC(c3nccn3CCCN(C)C)C2)c1` (configuration not stated), the INHIBITION is recorded as 17.1%.
In the case of `CC(=O)NCc1ccc(C(=O)N2CCCC2c2cnn(C)c2)s1` (configuration not stated), the INHIBITION was determined as -25.9%.
With `Cc1nc(C)c(CNC(=O)N2CCN(c3ccc(Cl)cn3)CC2)s1`, the INHIBITION is reported as 95.4%.
Consider `N#Cc1cccc(NC(=O)N[C@H](CO)Cc2ccc(O)cc2)c1`, for which the INHIBITION was 60.9%.
For `COc1ccc(-n2cnnc2SCCC#N)cn1`, the INHIBITION is 33.4%.
Take `Cc1[nH]ncc1C(C)NCc1ccc(F)cc1` (configuration not stated): the INHIBITION came out at 63.7%.
Turning to `COCCNC(=O)CN1CC=C(n2c(C)nc(=O)c3ccccc32)CC1`, the INHIBITION is given as 6.33%.
